# Measurements from PubChem BioAssay (Tox21).
# Unmarked numbers belong to inactive results. Results filed as inconclusive are left out. A call without a number means that no potency is given here. The source made the active and inactive calls. Unless noted, calls follow the shape of the dose curve; as a rule, active = well fitted curve in the direction sought with a large enough effect in the repeat runs; inconclusive = weak or mixed curves; inactive = no such curve, though single readings can be large; an effect the other way counts as inactive or inconclusive.
# Assay: qHTS assay to identify small molecule agonists of the hypoxia (HIF-1) signaling pathway (AID 1224846; active = well fitted activation curve with a large enough effect in the signal ratio in the repeat runs, not every such curve was filed as active; the % refers to the signal ratio)
# Settings: HRE-bla ME-180 cells, beta-lactamase ratio, 17 h; series mostly up to 76.8 µM
# Procedure, shortened: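 In ME-180 cells bearing an HRE-bla construct, 17 h treatment with DMSO-dissolved compounds at 37C was followed by CCF4-AM loading to quantify reporter induction.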
SMILES,Potency,activation
N=c1ccn2c(n1)O[C@H]1[C@H](O)[C@@H](CO)O[C@H]12,inactive,
CC(C)Cc1ccc(C(C)C(=O)OCc2ccccn2)cc1 (configuration not stated),inactive,
CC1=CC=C(C(C)C)CC1,inactive,
C=C(C)C(=O)OCCOCC,inactive,
CCOC(=O)COC(=O)c1cc(Oc2ccc(C(F)(F)F)cc2Cl)ccc1[N+](=O)[O-],inactive,
COc1ccc(C(=O)c2ccc(OC)cc2O)c(O)c1,inactive,
NS(=O)(=O)c1ccc(N2CCCCS2(=O)=O)cc1,inactive,
CCOc1ccc(O)cc1,inactive,
CN(Cc1ccc(C(C)(C)C)cc1)Cc1cccc2ccccc12,inactive,
CCCC(=O)Nc1ccc(O)c(C(C)=O)c1,inactive,
CC(C)CC(=O)C1C(=O)c2ccccc2C1=O,inactive,
CN(C)c1ccc(CCO)cc1,inactive,
CCN(CC)CCOC(=O)C(c1ccccc1)C1CCCCC1 (configuration not stated),inactive,
Cc1ccc(C(=O)Oc2ccc(C(O)CNC(C)(C)C)cc2OC(=O)c2ccc(C)cc2)cc1 (configuration not stated),inactive,
Cc1[nH]c(C)c(Cl)c(=O)c1Cl,,-0.25% [at 15.8 µM]
C/C=C/C=C/CO,inactive,
COc1cc(Cl)c(OC)cc1N,inactive,
Nc1c(CC(=O)O)cccc1C(=O)c1ccc(Br)cc1,inactive,
CNCCCCOc1ccccc1Cc1ccccc1,inactive,
Cc1ccc(N=Nc2c(O)c(C(=O)O)cc3ccccc23)c(S(=O)(=O)O)c1,inactive,
CCCCC(CC)COC(=O)COc1ccc(Cl)cc1Cl (configuration not stated),inactive,
O=C(CS)Nc1ccccc1,inactive,
O=C(O)c1ccccc1Cl,inactive,
CC(=O)OC[C@H]1O[C@@H](n2ncc(=O)[nH]c2=O)[C@H](OC(C)=O)[C@@H]1OC(C)=O,inactive,
Clc1ccc2c(c1)CCc1cccnc1C2=C1CCNCC1,inactive,

# Assay: qHTS assay to identify small molecule agonists of H2AX - cell viability counter screen (AID 1224847; calls by dose curve; also: nearly all actives have a fitted effect of over 30% in size; also: potency is read from the fitted curve at half-maximal effect; as to activity change, negative = cytotoxicity: top concentration of the series differs between compounds)
# Settings: CHO-K1 viability, CellTiter-Glo luminescence, 3 h; series mostly up to 154 µM
# Procedure, shortened: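 Quantitative HTS viability measurement: CHO-K1 wild-type cells in serum (10% FBS) medium, short 3 hr drug exposure at 37C with 0.76% DMSO, CellTiter-Glo luminescent detection.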
SMILES,Potency,"activity change, negative = cytotoxicity"
CC(C)Cc1ccc(C(C)C(=O)OCc2ccccn2)cc1 (configuration not stated),inactive,
CC1=CC=C(C(C)C)CC1,inactive,
CN1CCN(C(c2ccccc2)c2ccccc2)CC1,inactive,
C/C(=C(\CCOP(=O)(O)O)SC(=O)c1ccccc1)N(C=O)Cc1cnc(C)nc1N,,0.972% [at 14 µM]
C=C(C)C(=O)OCCOCC,inactive,
C[N+]1(C)CCC(OC(=O)C(O)(c2ccccc2)C2CCCC2)C1 (configuration not stated),inactive,
NS(=O)(=O)c1ccc(N2CCCCS2(=O)=O)cc1,inactive,
CCOc1ccc(O)cc1,inactive,
CC(=O)c1ccc2c(c1)N(CCCN(C)C)c1ccccc1S2,inactive,
CCCn1cnc2c1c(=O)n(CCCCC(C)=O)c(=O)n2C,inactive,
CCCC(=O)Nc1ccc(O)c(C(C)=O)c1,inactive,
CN(C)c1ccc(CCO)cc1,inactive,
CCN(CC)CCOC(=O)C(c1ccccc1)C1CCCCC1 (configuration not stated),49.2 µM (active),
Cc1ccc(C(=O)Oc2ccc(C(O)CNC(C)(C)C)cc2OC(=O)c2ccc(C)cc2)cc1 (configuration not stated),inactive,
Cc1[nH]c(C)c(Cl)c(=O)c1Cl,,-0.294% [at 31.6 µM]
C/C=C/C=C/CO,inactive,
COc1cc(Cl)c(OC)cc1N,inactive,
Nc1c(CC(=O)O)cccc1C(=O)c1ccc(Br)cc1,inactive,
CCCCCCCCCc1ccc(OCCOCCO)cc1,37.6 µM (active),
Brc1c2ccccc2c(Br)c2ccccc12,,5.06% [at 14 µM]
CCCCC(CC)COC(=O)COc1ccc(Cl)cc1Cl (configuration not stated),inactive,
O=C(CS)Nc1ccccc1,inactive,
O=C(O)c1ccccc1Cl,inactive,
CC(=O)OC[C@H]1O[C@@H](n2ncc(=O)[nH]c2=O)[C@H](OC(C)=O)[C@@H]1OC(C)=O,inactive,
Clc1ccc2c(c1)CCc1cccnc1C2=C1CCNCC1,inactive,

# Assay: qHTS assay to identify small molecule antagonists of the estrogen related receptor (ERR) signaling pathway from Tox21 library (AID 1224848); also: nearly all actives have a fitted effect of over 50% in size; also: potency is read from the fitted curve at half-maximal effect
# Settings: ERR reporter cell line, luciferase antagonist mode, 18 h; series mostly up to 92.4 µM
# Procedure, shortened: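 First, 2,000 ERR cells per well were plated and held 6 h at 37 C/5% CO2. Next, compounds in DMSO were pinned in and left 18 h at 37 C. Finally, ONE-Glo was added and luminescence read after 30 min at room temperature.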
SMILES,Potency,"activity, negative = inhibition"
N=c1ccn2c(n1)O[C@H]1[C@H](O)[C@@H](CO)O[C@H]12,inactive,
COc1ccc(C(=O)c2ccc(OC)cc2O)c(O)c1,inactive,
NS(=O)(=O)c1ccc(N2CCCCS2(=O)=O)cc1,inactive,
O=C(O)c1ccc(-n2nc(-c3ccccc3O)nc2-c2ccccc2O)cc1,21.1 µM (active),
CCCn1cnc2c1c(=O)n(CCCCC(C)=O)c(=O)n2C,inactive,
CC(C)CC(=O)C1C(=O)c2ccccc2C1=O,30.6 µM (active),
Brc1c2ccccc2c(Br)c2ccccc12,,4.96% [at 8.39 µM]

# Assay: qHTS assay to identify small molecule agonists of the estrogen related receptor (ERR) signaling pathway from Tox21 library (AID 1224849; calls by dose curve; also: nearly all actives have a fitted effect of over 15% in size)
# Settings: ERR reporter cell line, ONE-Glo luciferase, 18 h; at 92.4 µM (top of the series) unless noted
# Procedure, shortened: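 Reporter cells (ERR, NTP source) treated with Tox21 10K compounds 18 h, 37 C. Readout: ONE-Glo luminescence, 30 min RT.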
row,SMILES,"activity change, positive = activation"
1,NS(=O)(=O)c1ccc(N2CCCCS2(=O)=O)cc1,5.22% [at 42.5 µM]
2,CCCn1cnc2c1c(=O)n(CCCCC(C)=O)c(=O)n2C,0.154% [at 42.5 µM]
3,CCCCCCCCCCCCCCCCCCOS(=O)(=O)O,-38.9%
4,Brc1c2ccccc2c(Br)c2ccccc12,2.61% [at 8.39 µM]

# Assay: qHTS RealTime-Glo MT Cell Viability Assay in HepG2 cells - 24 hour (AID 1224867); also: nearly all actives have a fitted effect of over 50% in size; also: potency is read from the fitted curve at half-maximal effect
# Settings: RealTime-Glo luminescence; series mostly up to 76.8 µM
# Procedure, shortened: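 Compound treatment began 5 h after plating HepG2 cells (600/well) with NanoLuc luciferase and prosubstrate. Plates stayed at 37 C for 40 h; luminescence was captured at six time points, 0 h through 40 h.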
SMILES,Potency,"activity change, negative = cytotoxicity"
N=c1ccn2c(n1)O[C@H]1[C@H](O)[C@@H](CO)O[C@H]12,inactive,
CC(C)Cc1ccc(C(C)C(=O)OCc2ccccn2)cc1 (configuration not stated),inactive,
CC1=CC=C(C(C)C)CC1,inactive,
CN1CCN(C(c2ccccc2)c2ccccc2)CC1,inactive,
C/C(=C(\CCOP(=O)(O)O)SC(=O)c1ccccc1)N(C=O)Cc1cnc(C)nc1N,,1.32% [at 6.97 µM]
CCOC(=O)COC(=O)c1cc(Oc2ccc(C(F)(F)F)cc2Cl)ccc1[N+](=O)[O-],inactive,
COc1ccc(C(=O)c2ccc(OC)cc2O)c(O)c1,inactive,
C[N+]1(C)CCC(OC(=O)C(O)(c2ccccc2)C2CCCC2)C1 (configuration not stated),inactive,
NS(=O)(=O)c1ccc(N2CCCCS2(=O)=O)cc1,inactive,
O=C(O)c1ccc(-n2nc(-c3ccccc3O)nc2-c2ccccc2O)cc1,inactive,
CCOc1ccc(O)cc1,inactive,
CN(Cc1ccc(C(C)(C)C)cc1)Cc1cccc2ccccc12,inactive,
CC(=O)c1ccc2c(c1)N(CCCN(C)C)c1ccccc1S2,inactive,
CCCn1cnc2c1c(=O)n(CCCCC(C)=O)c(=O)n2C,inactive,
CCCC(=O)Nc1ccc(O)c(C(C)=O)c1,inactive,
CC(C)CC(=O)C1C(=O)c2ccccc2C1=O,inactive,
CN(C)c1ccc(CCO)cc1,inactive,
Cc1ccc(C(=O)Oc2ccc(C(O)CNC(C)(C)C)cc2OC(=O)c2ccc(C)cc2)cc1 (configuration not stated),21.3 µM (active),
C/C=C/C=C/CO,inactive,
COc1cc(Cl)c(OC)cc1N,inactive,
Nc1c(CC(=O)O)cccc1C(=O)c1ccc(Br)cc1,inactive,
Cc1ccc(N=Nc2c(O)c(C(=O)O)cc3ccccc23)c(S(=O)(=O)O)c1,inactive,
CCCCC(CC)COC(=O)COc1ccc(Cl)cc1Cl (configuration not stated),inactive,
O=C(CS)Nc1ccccc1,inactive,
O=C(O)c1ccccc1Cl,inactive,
CC(=O)OC[C@H]1O[C@@H](n2ncc(=O)[nH]c2=O)[C@H](OC(C)=O)[C@@H]1OC(C)=O,inactive,
